Results filed as inconclusive are left out. A call without a number means that no potency is given here. The source made the active and inactive calls. The call rests on the fitted dose curve.

Chain of Tyrosine-protein kinase ABL1 (Homo sapiens) (P00519 whole entry, looked up): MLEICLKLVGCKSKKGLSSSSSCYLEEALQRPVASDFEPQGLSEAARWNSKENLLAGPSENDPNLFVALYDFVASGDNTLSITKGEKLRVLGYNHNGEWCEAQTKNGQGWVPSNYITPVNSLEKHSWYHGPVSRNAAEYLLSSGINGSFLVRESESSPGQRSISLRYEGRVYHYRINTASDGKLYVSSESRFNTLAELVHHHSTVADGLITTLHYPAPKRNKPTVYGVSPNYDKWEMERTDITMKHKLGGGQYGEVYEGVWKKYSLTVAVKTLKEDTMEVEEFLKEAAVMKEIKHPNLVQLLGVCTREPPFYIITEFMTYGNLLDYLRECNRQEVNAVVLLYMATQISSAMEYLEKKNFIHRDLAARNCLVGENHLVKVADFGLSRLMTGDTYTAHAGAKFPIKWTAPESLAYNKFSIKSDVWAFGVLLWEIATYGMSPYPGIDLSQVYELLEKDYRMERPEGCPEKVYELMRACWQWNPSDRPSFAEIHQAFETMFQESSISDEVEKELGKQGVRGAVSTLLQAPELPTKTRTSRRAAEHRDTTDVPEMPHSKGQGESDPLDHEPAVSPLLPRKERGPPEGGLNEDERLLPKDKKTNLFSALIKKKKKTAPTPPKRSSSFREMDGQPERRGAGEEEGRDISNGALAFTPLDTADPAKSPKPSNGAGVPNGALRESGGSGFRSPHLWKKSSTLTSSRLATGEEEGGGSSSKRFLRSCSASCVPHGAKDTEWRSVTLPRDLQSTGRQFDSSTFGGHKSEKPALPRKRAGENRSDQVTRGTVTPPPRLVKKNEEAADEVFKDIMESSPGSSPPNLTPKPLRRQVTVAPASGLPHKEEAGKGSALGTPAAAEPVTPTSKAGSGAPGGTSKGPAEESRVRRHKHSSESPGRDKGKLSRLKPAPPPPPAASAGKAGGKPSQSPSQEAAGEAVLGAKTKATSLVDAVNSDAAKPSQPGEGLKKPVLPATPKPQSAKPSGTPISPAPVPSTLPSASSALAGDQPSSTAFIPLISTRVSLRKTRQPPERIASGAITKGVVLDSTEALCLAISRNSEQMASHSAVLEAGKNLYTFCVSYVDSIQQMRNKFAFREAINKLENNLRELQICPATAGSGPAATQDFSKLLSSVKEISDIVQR

The assay has as its target Tyrosine-protein kinase ABL1 (Homo sapiens) (UniProt P00519). The assay can be described thus: ABL1 kinase (ABL1-N-HiBiT) SDR gain of signal screen. The settings on record: Purified ABL1-N-HiBiT enzyme, Nano-Glo HiBiT luminescence, 30 min compound incubation; series mostly up to 32.9 µM. From the text: National Center for Advancing Translational Sciences (NCATS),
National Institute of Health (NIH), Maryland
Discovery and optimization of novel protein-binding ligands underlies many of the methods and applications of biology, drug discovery, clinical diagnostics, and environmental toxicology. Assays for detecting the interaction of, for example, a molecule with a macromolecular target also referred to here as the target of interest (TOI) is dependent on a compatible output technology. Depending on the nature and knowledge surrounding the TOI, whether a receptor, enzyme, regulatory subunit or scaffold, or a sequence-defined nucleic acid folded into a complex tertiary structure, assay strategies can vary widely.
Here we exploit ligand-biased changes in the structural dynamics of the target protein to control reporter alpha complementation allowing a non-competitive, non-functional, non-separation measure of ligand-target interaction.
Secondly, we show the specificity and sensitivity of the SDR for the Abelson tyrosine kinase (ABL1) compared to the serine/threonine protein kinase A, using an enriched chemical library of 128 compounds selected, in part, for activity annotated with ABL1 kinase activity using the Pharos database (3).
(1) A. S. Dixon et al., NanoLuc Complementation Reporter Optimized for Accurate Measurement of Protein Interactions in Cells. ACS Chem Biol 11, 400-408 (2016).
Chemistry & Biology, 19, 1060 - 1072 (2012).
(3) K. J. Kelleher et al., Pharos 2023: an integrated resource for the understudied human proteome. Nucleic Acids Res 51, D1405-D1416 (2023).
PROTOCOL TABLE (as described by Inglese J, Shamu CE and Guy RK. 2007)
SEQUENCE No. (e.g., 1, 2, 3, etc.); […] (e.g., C. elegans, Compounds, Incubation, Read, etc.); VALUE and DESCRIPTION.
1. Reagent. Dispense 4 uL ABL1-N-HiBiT enzyme per well at a final enzyme concentration of 10 nM in buffer without ATP (SDR assay) into columns 2-48 of four replicate Greiner 1536-well white, solid bottom high base, medium plates per assay. Dispense respective buffer without enzyme at 4 uL/well in column 1 of assay plates using BioRaptr 2.
2. Compounds. Library compounds added at 23 nL/well by pin transfer. DMSO neutral control and imatinib positive control added at 25 nL/well, transfer by Mosquito dispenser.
3. Incubation. Incubate enzyme and compounds at room temperature for 30 min, protected from light.
4. Reagent. (SDR assay) Add 3 uL/well of Nano-Glo HiBiT reagent (Promega) to assay plates with or without ATP.
5. Incubation. (SDR assay) Incubate enzyme solution and HiBiT reagent at room temperature for 10 min, protect from light.
6. Detector. (SDR assay) Luminescence measured using CCD-based camera (ViewLux) with settings as follows: Exposure, 1 sec; Gain, High; Speed, Slow; Binning, 2X.
Inglese J, Shamu CE and Guy RK, Reporting data from high throughput screening of small molecule libraries, Nature Chemical Biology, 2007, 3(8): 438-441. doi.org/10.1038/nchembio0807-438.
As for `O=[N+]([O-])O[C@H]1CO[C@H]2[C@@H]1OC[C@H]2O[N+](=O)[O-]`, the Potency entry was “inactive”.
As for `C/C(O)=C(\C#N)C(=O)Nc1cc(Br)ccc1Br`, the entry is “inactive”; as for `Cc1[nH]nc2ccc(-c3cncc(OC[C@@H](N)Cc4c[nH]c5ccccc45)c3)cc12`, “inactive”; as for `O=C(NCCCNc1nc(Nc2ccc(N3CCOCC3)cc2)ncc1C1CC1)C1CCC1`, “inactive”.
The entry for `CCNC(=O)C[C@@H]1N=C(c2ccc(Cl)cc2)c2cc(OC)ccc2-n2c(C)nnc21` is “inactive”; for `N#Cc1cn([C@@H]2O[C@H](CO)[C@H](O)[C@@H]2O)c2ncnc(N)c12` it is 6.05 µM (active).

For the origin of these results see PubChem BioAssay AID1963315 (National Center for Advancing Translational Sciences (NCATS), 2024).
